This is part of a sample that, as a whole, favours compounds with a hit. Of some 79,000 tested, about 15% had one in any assay. Active and inactive are the calls of the source. No stated cut-off is given here; in the data, active means growth inhibition above about 70%; inactive means the rest.
Columns and labels:
[1] = NCI Yeast Anticancer Drug Screen. Data for the rad52 strain (AID 147);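 further: 0% = growth of vehicle-treated control cultures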; conditions: S. cerevisiae rad52 mutant growth inhibition, active compounds read high
How it was run: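 Yeast strain carrying a DNA damage repair alteration was exposed to test compounds. Growth inhibition was measured relative to vehicle-treated controls.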

[2] = NCI Yeast Anticancer Drug Screen. Data for the wt1 strain (AID 149);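 further: 0% = growth of vehicle-treated wt1 cultures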; conditions: S. cerevisiae wt1 strain (SPY 50644) growth inhibition, active compounds read high
How it was run: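 Yeast wt1 strain exposed to compounds; growth inhibition measured relative to vehicle-treated controls.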

[3] = NCI Yeast Anticancer Drug Screen. Data for the rad50EPP+ strain (AID 151);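 further: 0% = growth of vehicle-treated control cultures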; conditions: S. cerevisiae rad50 mutant strain, active compounds read high
How it was run: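 Yeast strain carrying rad50 alteration (rad50EPP+) exposed to compounds; growth inhibition measured relative to vehicle-treated controls.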

[4] = NCI Yeast Anticancer Drug Screen. Data for the mgt1 strain (AID 153); conditions: S. cerevisiae mgt1 mutant growth inhibition, active compounds read high
How it was run: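 Yeast mgt1 strain (DNA repair/cell-cycle alteration panel) exposed to compounds; growth inhibition measured relative to vehicle-treated controls.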

[5] = NCI Yeast Anticancer Drug Screen. Data for the rad50 strain (AID 155);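 further: 0% = growth of vehicle-only cultures of the same strain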; conditions: S. cerevisiae rad50 strain growth inhibition, active compounds read high
How it was run: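 Yeast carrying a defined DNA repair defect were exposed to test compounds, and growth was compared with vehicle-treated controls to give percent inhibition.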

[6] = NCI Yeast Anticancer Drug Screen. Data for the mec2-1 strain (AID 157); conditions: S. cerevisiae mec2-1 strain, active compounds read high
How it was run: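 mec2-1 yeast strain, carrying an alteration in DNA damage repair or cell cycle control, was exposed to compounds; growth inhibition was measured relative to vehicle-treated controls.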

[7] = NCI Yeast Anticancer Drug Screen. Data for the rad14 strain (AID 159);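 further: 0% = growth of vehicle-treated control cultures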; conditions: S. cerevisiae rad14 strain growth inhibition, active compounds read high
How it was run: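 Yeast cells carrying a defined DNA-repair defect were exposed to compounds, and growth inhibition was calculated relative to vehicle-treated control cultures.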

[8] = NCI Yeast Anticancer Drug Screen. Data for the sgs1 mgt1 strain (AID 161);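 further: 0% = growth of cultures given vehicle only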; conditions: S. cerevisiae sgs1 mgt1 strain, active compounds read high
How it was run: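 Compounds are added to genetically altered yeast, and growth is compared with cultures given vehicle alone to give percent inhibition.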

[9] = NCI Yeast Anticancer Drug Screen. Data for the CLN2oe strain (AID 163);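 further: 0% = growth of vehicle-only control cultures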; conditions: S. cerevisiae CLN2oe strain, active compounds read high
How it was run: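 Yeast cells carrying a defined cell-cycle control alteration were exposed to test compounds. Growth inhibition was scored against vehicle-treated control cultures.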

[10] = NCI Yeast Anticancer Drug Screen. Data for the cln2 rad14 strain (AID 165);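 further: 0% = growth equal to vehicle treated cultures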; conditions: S. cerevisiae cln2 rad14 strain, active compounds read high
How it was run: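 Yeast carrying cln2 and rad14 alterations (cell cycle control and DNA damage repair) were exposed to compounds. Growth inhibition was measured against vehicle-treated controls.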

[11] = NCI Yeast Anticancer Drug Screen. Data for the bub3 strain (AID 167); conditions: S. cerevisiae bub3 mutant strain, active compounds read high
How it was run: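 Compounds were applied to a genetically altered yeast strain carrying a cell-cycle control defect. Growth inhibition was scored against vehicle-treated controls.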

[12] = NCI Yeast Anticancer Drug Screen. Data for the wt2 strain (AID 169);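 further: 0% = growth of vehicle-treated yeast cultures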; conditions: S. cerevisiae wt2 strain growth inhibition, active compounds read high
How it was run: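 Yeast cells were exposed to test compounds, and growth inhibition was measured relative to vehicle-treated controls.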

[13] = NCI Yeast Anticancer Drug Screen. Data for the mlh1 strain (AID 171);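 further: 0% = growth of vehicle-treated control cultures of the same strain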; conditions: S. cerevisiae mlh1 strain growth inhibition, active compounds read high
How it was run: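 Yeast carrying a defined genetic alteration in DNA damage repair or cell cycle control were exposed to test compounds. Growth inhibition was measured relative to vehicle-treated controls.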

[14] = NCI Yeast Anticancer Drug Screen. Data for the sgs1 strain (AID 173);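 further: 0% = growth of vehicle-only control cultures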; conditions: S. cerevisiae sgs1 mutant, active compounds read high
How it was run: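 Yeast mutant strains carrying defined defects in DNA damage repair or cell cycle control were exposed to test compounds. Growth inhibition was scored against vehicle-treated controls.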

[15] = NCI Yeast Anticancer Drug Screen. Data for the mlh1 rad18 strain (AID 175); conditions: S. cerevisiae mlh1 rad18 strain growth inhibition, active compounds read high
How it was run: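 Growth inhibition of the yeast strain was measured after compound exposure and expressed relative to vehicle-treated controls. The strain carries defined defects in DNA damage repair.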

[16] = NCI Yeast Anticancer Drug Screen. Data for the rad18 strain (AID 177); conditions: S. cerevisiae rad18 mutant growth inhibition, active compounds read high
How it was run: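 Yeast carrying a defined DNA damage repair alteration were exposed to compounds. Growth inhibition was expressed relative to vehicle-treated controls.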

[17] = at 5.0 µM (retest, dose inferred, filed as 0.5)
[18] = at 50.0 µM (retest, dose inferred, filed as 5.0)

Measured: growth inhibition

Cn1c(=O)c(-c2ccccc2)c(N=[N+]=[N-])c2ccccc21
active: [1]; at 33.0 µM 92% | [1]; at 100.0 µM 89% | [2]; at 33.0 µM 91% | [2]; at 100.0 µM 90% | [4]; at 33.0 µM 94% | [4]; at 100.0 µM 89% | [5]; at 33.0 µM 92% | [5]; [18] 94% | [5]; at 50.0 µM 82.7% | [5]; at 100.0 µM 92% | [6]; at 33.0 µM 87% | [6]; [18] 92% | [6]; at 50.0 µM 83.8% | [6]; at 100.0 µM 93% | [7]; at 33.0 µM 93% | [7]; at 100.0 µM 89% | [8]; [18] 93% | [8]; at 50.0 µM 87.4% | [9]; at 33.0 µM 94% | [9]; at 100.0 µM 90% | [10]; [18] 89% | [10]; at 50.0 µM 86% | [11]; at 33.0 µM 94% | [11]; [18] 95% | [11]; at 50.0 µM 86.5% | [11]; at 100.0 µM 94% | [12]; at 33.0 µM 87% | [12]; at 100.0 µM 91% | [13]; at 33.0 µM 92% | [13]; at 100.0 µM 88% | [14]; at 33.0 µM 91% | [14]; at 100.0 µM 92% | [15]; [18] 94% | [15]; at 50.0 µM 83% | [16]; at 33.0 µM 93% | [16]; at 100.0 µM 85%
inactive: [1]; at 1.2 µM -11% | [1]; at 3.7 µM -6% | [1]; at 11.0 µM 3% | [2]; at 1.2 µM -38% | [2]; at 3.7 µM -26% | [2]; at 11.0 µM -25% | [3]; at 1.2 µM -15% | [3]; at 3.7 µM 6% | [3]; at 11.0 µM 10% | [3]; at 33.0 µM 4% | [3]; at 100.0 µM -18% | [4]; at 1.2 µM 1% | [4]; at 3.7 µM 0% | [4]; at 11.0 µM 32% | [5]; at 1.2 µM 14% | [5]; at 3.7 µM 7% | [5]; [17] -22% | [5]; at 11.0 µM 20% | [6]; at 1.2 µM -1% | [6]; at 3.7 µM -9% | [6]; [17] -10% | [6]; at 11.0 µM 4% | [7]; at 1.2 µM 12% | [7]; at 3.7 µM 4% | [7]; at 11.0 µM 5% | [8]; [17] 61% | [9]; at 1.2 µM 5% | [9]; at 3.7 µM -17% | [9]; at 11.0 µM 13% | [10]; [17] 23% | [11]; at 1.2 µM 26% | [11]; at 3.7 µM 26% | [11]; [17] -7% | [11]; at 11.0 µM 35% | [12]; at 1.2 µM -35% | [12]; at 3.7 µM -29% | [12]; at 11.0 µM -9% | [13]; at 1.2 µM 1% | [13]; at 3.7 µM 3% | [13]; at 11.0 µM 43% | [14]; at 1.2 µM -11% | [14]; at 3.7 µM -13% | [14]; at 11.0 µM 13% | [15]; [17] -4% | [16]; at 1.2 µM 7% | [16]; at 3.7 µM -5% | [16]; at 11.0 µM 11%

Source: PubChem BioAssay (NCI)
